Several values for one entry are separate records, joined by “and”; a condition that tells them apart may be missing. Identical values can stand only once.
Key:
Experiment in all cases: thermal shift delta Tm vs DMSO control; higher = stronger stabilization (binding)
Conditions in all cases: 12.5 µM; protein concentration 2 µM
[1] = tested on: LOC_OS01G01410-cb001
Method in brief: (§1)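 Rice kinase domain constructs were expressed in E. coli, purified, and tested by differential scanning fluorimetry with compound added in DMSO. Each well of a 96-well plate held 19.5 μl of 2 μM kinase in 100 mM potassium phosphate pH 7.5, 150 mM NaCl, 10% glycerol and 5 × SYPRO Orange, and fluorescence was read from 25°C to 95°C at 0.05°C/s. The melting temperature shift is the mean of triplicates, taken against protein with DMSO alone after Boltzmann fitting.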

[2] = tested on: LOC_OS01G02750-cb003
Method in brief: as §1

[3] = tested on: LOC_OS01G10900-cb004
Method in brief: as §1

[4] = tested on: LOC_OS01G13800-cb001
Method in brief: as §1

[5] = tested on: LOC_OS01G14860-cb001
Method in brief: as §1

[6] = tested on: LOC_OS01G21960-cb002
Method in brief: as §1

[7] = tested on: LOC_OS01G39600-cb002
Method in brief: as §1

[8] = tested on: LOC_OS01G48390-cb002
Method in brief: as §1

[9] = tested on: LOC_OS01G51400-cb002
Method in brief: as §1

[10] = tested on: T1, LOC_OS01G52050-cb004
T1 sequence (whole entry): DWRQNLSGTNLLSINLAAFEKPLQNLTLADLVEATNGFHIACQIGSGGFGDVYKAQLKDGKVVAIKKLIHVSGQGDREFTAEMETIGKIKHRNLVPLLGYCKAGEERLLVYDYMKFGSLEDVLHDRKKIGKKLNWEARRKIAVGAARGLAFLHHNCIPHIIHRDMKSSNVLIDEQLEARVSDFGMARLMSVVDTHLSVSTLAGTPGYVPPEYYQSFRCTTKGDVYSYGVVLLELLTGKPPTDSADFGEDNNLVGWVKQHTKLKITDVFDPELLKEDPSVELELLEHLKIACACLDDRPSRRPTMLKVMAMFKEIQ
Method in brief: as §1

SMILES | thermal shift delta Tm [1] | thermal shift delta Tm [2] | thermal shift delta Tm [3] | thermal shift delta Tm [4] | thermal shift delta Tm [5] | thermal shift delta Tm [6] | thermal shift delta Tm [7] | thermal shift delta Tm [8] | thermal shift delta Tm [9] | thermal shift delta Tm [10]
CO[C@H]1C[C@@H]2CC[C@@H](C)[C@@](O)(O2)C(=O)C(=O)N2CCCC[C@H]2C(=O)O[C@H]([C@H](C)C[C@@H]2CC[C@@H](OP(C)(C)=O)[C@H](OC)C2)CC(=O)[C@H](C)/C=C(\C)[C@@H](O)[C@@H](OC)C(=O)[C@H](C)C[C@H](C)/C=C/C=C/C=C/1C [Ridaforolimus (Deforolimus, MK-8669)] | 0.73 °C | -1.9 °C | 0.47 °C | 0.18 °C | 0.16 °C | 0.07 °C | -0.26 °C | 0.54 °C | -0.09 °C | 0.11 °C
CC[C@H](CO)Nc1nc(NCc2ccccc2)c2ncn(C(C)C)c2n1 [Roscovitine (Seliciclib,CYC202)] | 1.5 °C | 0 °C | 0.05 °C | 0.22 °C | 0.12 °C | 0.12 °C | 0.5 °C | 0.22 °C | 0.03 °C | 0.24 °C
COc1cccc(-n2c(=O)[nH]c3cc(Cl)n(-c4ccc(-c5cccc(OC)c5O)cc4)c3c2=O)c1 | 0.44 °C | 1.69 °C | -0.02 °C | 0.72 °C | 0.13 °C | 0.8 °C | -0.12 °C | 1.54 °C | 0.69 °C | 0.03 °C
CCc1cnn2c(NCc3ccc[n+]([O-])c3)cc(N3CCCC[C@H]3CCO)nc12 | 0.61 °C | 2.64 °C | 0.06 °C | 0.02 °C | 3.51 °C | 0.49 °C | -0.18 °C | 0.7 °C | 0.2 °C | 0.32 °C
Oc1ccc(-c2nc(-c3ccc(F)cc3)c(-c3ccncc3)[nH]2)cc1 | 1.39 °C | 0.58 °C | 0.58 °C | 0.18 °C | 2.36 °C | 0.98 °C | -0.06 °C | 0.38 °C | 0.01 °C | 0.5 °C
CC1Oc2cc(cnc2N)-c2c(nn(C)c2C#N)CN(C)C(=O)c2ccc(F)cc21 (stereo not given) | 0.52 °C | 1.64 °C | 0.21 °C | -0.23 °C | 0.3 °C | -0.18 °C | -0.18 °C | 2.07 °C | 0.44 °C | 0.41 °C
N[C@@H]1CCCN(c2c(/C=C3\SC(=O)NC3=O)cccc2-c2ccccc2)C1 | 0.41 °C | 0.59 °C | 0.27 °C | -0.81 °C | 0.66 °C | 0.65 °C | 0.1 °C | 0.27 °C | 0 °C | -0.01 °C
N#C/C(=C(/N)Sc1ccc(N)cc1)c1ccccc1C(F)(F)F | 1.06 °C | -0.14 °C | 0.32 °C | 0.3 °C | 0.5 °C | 0.38 °C | -0.02 °C | 0.18 °C | -0.05 °C | 0.3 °C
NC1(c2ccc(-c3nc4ccn5c(=O)[nH]nc5c4cc3-c3ccccc3)cc2)CCC1 | 0.94 °C | -0.51 °C | 0.16 °C | 0.23 °C | 0.18 °C | -0.02 °C | 0.19 °C | 0.18 °C | -0.13 °C | 0.16 °C
O=c1cc(N2CCOCC2)oc2c1ccc1ccccc12 | -0.07 °C | 2.24 °C | 1.69 °C | 0.55 °C | 0.74 °C | -0.09 °C | -0.09 °C | 0.43 °C | -0.05 °C | 0.24 °C
COc1nccc(-c2c(-c3ccc(F)cc3)ncn2C2CCC(O)CC2)n1 (stereo not given) | -0.16 °C | 1.24 °C | -0.06 °C | 0.22 °C | -0.06 °C | 0.69 °C | -0.45 °C | 0.16 °C | 0.24 °C | 0.27 °C
Cc1[nH]nc2ccc(-c3cncc(OC[C@@H](N)Cc4ccccc4)c3)cc12 | 0.54 °C | 2.26 °C | 0.37 °C | 0.21 °C | 4.96 °C | 3.58 °C | -0.73 °C | 1.02 °C | 0.06 °C | 2.3 °C
C=CCc1ccc(O)c(-c2ccc(O)c(CC=C)c2)c1 [Honokiol] | 0.83 °C | 1.12 °C | 0.85 °C | 0.22 °C | 0.9 °C | 1.38 °C | 1.21 °C | 0.93 °C | 0.36 °C | 1.76 °C
CCn1cc(-c2ccnc3[nH]c(-c4cccc(CN(C)C)c4)cc23)c(-c2ccc(NC(=O)N(C)C)cc2)n1 | 0.68 °C | 2.48 °C | 1.01 °C | 0.47 °C | 2.81 °C | 0.73 °C | 0.91 °C | 1.28 °C | 0.51 °C | 0.87 °C
NC(=O)c1cnc(N[C@@H]2CCCC[C@@H]2N)nc1Nc1cccc(-n2nccn2)c1 | 0.52 °C | 0.79 °C | -0.04 °C | -0.14 °C | 3.33 °C | 1.47 °C | 0.85 °C | 0.37 °C | 1.02 °C | 5.03 °C
O=C(NC1CCNCC1)c1n[nH]cc1NC(=O)c1c(Cl)cccc1Cl | 0.79 °C and -0.04 °C | 0.32 °C and 1.46 °C | 0.21 °C and 0.72 °C | -0.01 °C and 1.05 °C | 4.91 °C and 5.53 °C | 0.86 °C and 0.55 °C | -0.04 °C and 0.17 °C | 0.25 °C and 0.54 °C | -0.23 °C and 0.38 °C | -0.1 °C and 0.56 °C
COc1cc(N2CCN(C)CC2)ccc1Nc1nccc(-c2cn(C)c3cnccc23)n1 | 1.86 °C | 0.45 °C | 1.77 °C | 0.56 °C | 0.92 °C | 1.48 °C | -0.38 °C | 1.57 °C | 0.19 °C | 1.15 °C
COC1(c2sc3c(N4CCOCC4)nc(-c4cnc(N)nc4)nc3c2C)COC1 | 1.79 °C | -0.24 °C | 1.43 °C | 0.47 °C | 0.4 °C | 0.39 °C | 0.28 °C | 0 °C | -0.11 °C | 0.03 °C
CN1CCN(Cc2ccc(NC(=O)Nc3ccc(Oc4ccnc(N)n4)cc3)cc2C(F)(F)F)CC1 | 0.75 °C | 4.82 °C | 0.41 °C | 0.15 °C | 7.67 °C | 0.98 °C | 0.62 °C | 1.03 °C | 0.2 °C | 1.93 °C
NC(=O)c1ncn([C@@H]2O[C@H](CO)[C@@H](O)[C@H]2O)c1N [AICAR (Acadesine)] | 0.45 °C | 1.18 °C | 0.56 °C | 0.52 °C | 0.07 °C | 0.94 °C | -0.35 °C | 0.6 °C | 0.32 °C | 0.33 °C

— the supplement of paper PMC9694430
